# Columns and labels:
# [1] = test system: AurkA
# [2] = test system: BMPR1A
# [3] = test system: BMPR1B
# [4] = test system: BMPR2
# [5] = test system: BMX
# [6] = test system: BRSK1
# [7] = test system: BRSK2
structure (smiles),measurement,setting,value
COc1cc(C=NNc2ncnc3c2cnn3-c2ccccc2)ccc1O [GW513184X],Kinases covered,[1],AurkA
COc1cc(-c2cncc(-c3cnn(C4CCNCC4)c3)c2)cc(OC)c1OC [K05908],Kinases covered,[2],BMPR1A
same,Kinases covered,[3],BMPR1B
CC(C)N1CC(=O)N(C)c2cnc(Nc3cccc(S(=O)(=O)CCN4CCOCC4)c3)nc21 [BI00009348],Kinases covered,[4],BMPR2
C=CC(=O)Nc1cc(-n2c(=O)ccc3cnc4ccc(-c5ccc(NS(C)(=O)=O)cc5)cc4c32)ccc1C [BMX-IN-1],Kinases covered,[5],BMX
COc1ccc2[nH]c3c4[nH]c5ccc(OC)cc5c4c4c(c3c2c1)C(=O)NC4=O [GW296115X],Kinases covered,[6],BRSK1
same,Kinases covered,[7],BRSK2

# Source: publication PMC7826789 (International Journal of Molecular Sciences, 2021)
